The whole screen tested about 64,000 compounds, of which about 15 (0.02%) were called active. The rule behind the calls is not given here. These entries were drawn from the full list. Potency and affinity values are given separately.
biological target: Bcl-2-related protein A1 (Mus musculus) (UniProt Q07440); test: Bfl-1 inhibitors, primary screen, biochemical, fluorescence polarization, FITC-Bid, mouse (AID 432); settings: FITC-Bid BH3 peptide fluorescence polarization displacement; at 20 µM; stronger effect = higher value
Sequence (Q07440 whole entry, looked up): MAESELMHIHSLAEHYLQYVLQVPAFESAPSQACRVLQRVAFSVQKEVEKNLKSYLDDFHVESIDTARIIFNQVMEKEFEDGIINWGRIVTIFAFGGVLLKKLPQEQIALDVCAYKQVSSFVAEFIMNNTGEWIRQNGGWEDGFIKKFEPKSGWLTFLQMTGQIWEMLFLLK

displacement, inactive:
COC(=O)c1ccc(C2C(C(=O)Nc3ccc(C)cc3C)=C(C)Nc3ncnn32)cc1 (stereo unspecified) -1.9%
CCOC(=O)CN1C(=O)C(C)(C)Oc2ccc(C(=O)NC(C)(C)CC)cc21 -6.4%
Cc1cc(C)cc(N2CC34C=CC(O3)C(C(=O)OCC(=O)NCc3ccco3)C4C2=O)c1 (stereo unspecified) -10.1%
Cc1nc2scc(-c3ccccc3)c2c(=O)n1N -4%
COc1ccc(S(=O)(=O)Cc2ccc(C(=O)N3CCN(c4ccc(Cl)cc4)CC3)o2)cc1 -2.7%
Nc1nc(-c2cccc(NS(=O)(=O)c3ccccc3)c2)cs1 5.8%
CN(C)c1nc(NCc2ccccc2)nc(Oc2ccc(=O)[nH]n2)n1 -7.2%
COc1cc(C(c2nnnn2C2CCCC2)N2CCc3ccccc3C2)ccc1O (stereo unspecified) -5.3%
Cc1ccnc(NS(=O)(=O)c2ccc(NC(=O)C3CCCCC3C(=O)O)cc2)n1 (stereo unspecified) -3.9%
Cc1csc(NC(=O)CCn2c(=O)oc3ccccc32)n1 2.1%
O=C1CC(N(Cc2ccco2)C(=O)Nc2ccc(F)cc2)C(=O)N1c1ccc(F)cc1 (stereo unspecified) 1.2%
CCOc1ccc(OCC)c(NC(=O)CSc2nnc(-c3cccnc3)o2)c1 -6%
CCOC(=O)C1CCN(C2CC(=O)N(c3cccc(Cl)c3)C2=O)CC1 (stereo unspecified) 5.3%
CCN(CC)C(=O)CSC1=C(C#N)C(c2cccs2)C=C(C)N1 (stereo unspecified) 4.6%
O=C(NCCN1C(=O)C2C3C=CC(C3)C2C1=O)NCc1ccccc1 (stereo unspecified) 8.8%
CCOC(=O)C1CCCN(C(=O)c2cn(C)c3ccc(S(=O)(=O)N(C)C)cc3c2=O)C1 (stereo unspecified) -2.5%
COc1cccc(NC(=O)c2ncn[nH]2)c1 -5.2%
O=C(O)c1ccc(COc2c(F)c(F)cc(F)c2F)cc1 -4%
CCOCCn1c(SCc2cccc(C)c2)nc2c1c(=O)[nH]c(=O)n2C 2.1%
O=C(OCc1cccc2ccccc12)c1ccc2c(=O)[nH]c(CN3CCOCC3)nc2c1 -1.5%
Cc1cc2cc(C(c3nnnn3Cc3ccco3)N3CCc4ccccc43)c(=O)[nH]c2cc1C (stereo unspecified) 6.1%
CCOC(=O)Cc1nnc(NC(=O)c2cccc(OCC)c2)s1 -3.8%
CCn1cc(Cl)c(C(=O)Nc2nc3ccccc3n2CCN2CCCCC2)n1 7.6%
O=C(Nc1c(C(=O)N2CCCCC2)cnn1-c1ccccc1)c1ccccc1 1.1%
O=C1CCCCCN1C(=O)c1cccc(C(=O)N2CCCCCC2=O)c1 -3.4%
CCOCC(=O)N1CCCC(C(=O)OCC)C1 (stereo unspecified) 5.1%
COC(=O)c1cc(=O)[nH]c(SCc2cccc(C)c2)n1 -9.3%
CC(C)CCNC(=O)NC(=O)COc1ccccc1C#N -1.9%
CCCS(=O)(=O)N1CCCC(C(=O)NCCN(CC)c2ccccc2)C1 (stereo unspecified) -0.1%
CCCN1C(=O)CC(c2ccco2)Sc2ccccc21 (stereo unspecified) -8.4%
CN(C)S(=O)(=O)c1ccc(C(=O)Nc2ccc(F)cc2F)cc1 -3.7%
O=S(=O)(c1ccccc1)c1cccc(S(=O)(=O)N2CCCCC2)c1 -8.3%
CC1=C(C(N)=O)C(c2cccc(O)c2)n2nc(CCCO)nc2N1 (stereo unspecified) -2.3%
O=C(c1ccccc1S(=O)(=O)NCc1ccccc1)N1CCCCC1 -2.9%
CCCN(c1ccc(C(C)C)cc1)S(=O)(=O)c1c(C)noc1C -2%
COC(=O)Nc1ccc2c(c1)ncn2C1CCCCC1 -3.2%
Brc1ccccc1-c1nnc(CSc2nncn2-c2ccccc2)o1 -1.8%
CCCCC(CC)CNC(=O)c1ccc2c(c1)OCO2 (stereo unspecified) 0.7%
CC1CC(C)CN(Cc2nc3c(c(=O)n(C)c(=O)n3C)n2CCN2CCOCC2)C1 (stereo unspecified) 29.2%
Cc1ccc(S(=O)(=O)N(C)CCCC(=O)n2nc(C)cc2C)cc1 7%
COc1ccc(C2CCN(Cc3cccnc3)CC2O)cc1 (stereo unspecified) -8.7%
CCOC(=O)N1CCC(NC(=O)CN2C(=O)CSc3ncccc32)CC1 3.4%
Cc1ccc(S(=O)(=O)c2cc3c(=O)n4ccccc4nc3n(CC3CCCO3)c2=N)cc1C (stereo unspecified) -14.7%
Cc1cc(NCc2ccc(F)cc2Cl)n2nnnc2n1 -1.6%
Cc1c(N(C)C(=O)C23CC4CC(CC(C4)C2)C3)c(=O)n(-c2ccccc2)n1C -6%
CC1(C)NC(=O)N(c2ccccc2Cl)C1(C)NO (stereo unspecified) -2.3%
CCOC(=O)N1CCC(c2cc(=O)n3[nH]c(-c4ccccc4)cc3n2)CC1 5.1%
CCOC(=O)c1ccc(NC(=O)CC2C(=O)N(c3cccc(OC)c3)C(=O)N2CCOC)cc1 (stereo unspecified) -1.5%
O=C(c1cc2c(s1)CCCCC2)N1CCN(c2ncccn2)CC1 8.4%
O=C(CN1CCN(c2ccc(F)cc2)CC1)N1CCOCC1 -2.4%
COc1nc(N(C)C)nc(N(OC)S(=O)(=O)c2ccccc2Cl)n1 3.7%
CCC(C)c1c(O)nc(SCC(=O)c2ccccc2)[nH]c1=O (stereo unspecified) -7.8%
Cc1ccc(S(=O)(=O)NC(=O)COc2ccccc2C(N)=O)cc1 -4.3%
COc1ccccc1-c1nc(C#N)c(N2CCN(C(c3ccccc3)c3ccccc3)CC2)o1 -2.4%
CC(C)OCCCNC(=O)c1sc(=S)n(C)c1N 10.9%
CCOC(=O)C1CCN(CC(=O)Nc2c(C(=O)OC)[nH]c3ccccc23)CC1 -7%
CCOc1cc2c(cc1OCC)C(C(=O)O)C(c1cc(Br)c(O)c(OC)c1)N(C)C2=O (stereo unspecified) 6.3%
CCSCCNC(=O)c1cc(-n2cnnc2)ccc1Cl 3%
CCOC(=O)c1oc2cccc(O)c2c1CN(Cc1ccccc1)C(C)=O 1.2%
O=C(CCC(=O)N(CC(=O)NC1CCCCC1)Cc1ccco1)Nc1nccs1 -3.5%
CSc1nc(-c2ccccc2O)nc(-c2ccccc2O)n1 4.5%
